# Measurements as given in PubChem BioAssay (NCI).
# The panel holds about 83,000 compounds, 20% with a hit somewhere; the sample as a whole holds those more often.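 Step 1: grow cells in 96-well plates. Step 2: add test compound at a single concentration. Step 3: incubate 48 h. Step 4: record percent growth.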 A number with no mark means an inactive call. Active and inactive are the calls of the source. The calls were made as follows: active = growth percent below 10; inactive = the rest.
# How the values were obtained:
# Experiment in all cases: NCI-60 one-dose screen, 48 h (100 = growth as untreated, 0 = no growth, -100 = all killed)
# Conditions in all cases: 10 µM unless noted
# T-47D breast = tested on: T-47D breast
# MDA-MB-435 melanoma = tested on: MDA-MB-435 melanoma
# SW-620 colon = tested on: SW-620 colon
# MCF7 breast = tested on: MCF7 breast
# HCT-116 colon = tested on: HCT-116 colon
# HCC-2998 colon = tested on: HCC-2998 colon
# KM12 colon = tested on: KM12 colon
SMILES,growth (T-47D breast),growth (MDA-MB-435 melanoma),growth (SW-620 colon),growth (MCF7 breast),growth (HCT-116 colon),growth (HCC-2998 colon),growth (KM12 colon)
CCOC(=O)c1ccc(NC(=O)Nc2nccs2)cc1,57.3%,5.34% (active),16.5%,0.495% (active),1.86% (active),-27.7% (active),-33.3% (active)
CCCCNc1ccc(-c2ccc(NCCCC)cc2)cc1,45.9%,40.8%,78.6%,34.3%,55.3%,94.7%,56.9%
NC(=O)N1CCOCC1,97.4%,116%,112%,93%,106%,112%,108%
CCOc1ccc(NC(=S)N2CCC(CCCC3CCN(C(=S)Nc4ccc(OCC)cc4)CC3)CC2)cc1,67.8%,90.4%,98.3%,84.1%,84.5%,85.6%,90.6%
CC(=O)C[n+]1ccc(C)cc1Sc1ccccc1C,82.2%,101%,100%,90.3%,92.9%,108%,94.1%
O=C(CCl)Oc1ccc([N+](=O)[O-])cc1,105%,107%,113%,99.5%,110%,102%,107%
CCOc1ccccc1NC(=O)CCl,75.3%,83.9%,98.4%,46.6%,75.8%,110%,97.1%
C=CCC(OC(C)=O)c1ccc(C(C)C)cc1 (stereo not drawn),115%,124%,107%,113%,110%,103%,114%
Cc1cc(NC(=O)c2ccccc2)c(Cl)cc1N,98%,97.4%,106%,84.9%,103%,102%,106%
CCOC(=O)CNC(=O)Sc1ccc(C(C)(C)C)cc1,88.4%,88.3%,108%,99.3%,98.6%,110%,102%
Cc1cc2nc(C)c(C)nc2cc1C,99.5%,105%,111%,90.7%,112%,110%,108%
Nc1ccn(C2CC(N)C(CO)O2)c(=O)n1 (stereo not drawn),81.1%,83.6%,88.8%,66.5%,63.6%,74.8%,97.4%
Nc1cc2ccccc2c(O)c1O,-0.96% (active),-81.1% (active),-33.6% (active),-43.2% (active),-66.9% (active),,62.3%
COC(=O)Cc1cc(COC(C)=O)ccc1C,110%,116%,110%,106%,104%,106%,114%
Oc1cccnc1CN1CCCC1,95.2%,107%,105%,93.9%,116%,,113%
O=C(O)CCCCCNC(=O)OCc1ccccc1,97.6%,,95.2%,93.6%,92.9%,105%,101%
Cn1/c(=N\N=C\c2ccccc2OCCO)sc2ccccc21,79.3%,,109%,76.9%,98.8%,110%,92.2%
O=C1C=C[C@H](O)[C@@]2(CO)O[C@@H]12,94.2%,77%,13.9%,42.9%,19.9%,104%,98.4%
COC1=C(OC)C(=O)C(SC/C=C(\C)CCCC(C)CCCC(C)CCCC(C)C)=CC1=O (stereo not drawn),12.5%,18.5%,18.7%,4.9% (active),9.93% (active),-4.48% (active),11.6%
NC(CSSCC(N)C(=O)O)C(=O)O (stereo not drawn),54.7%,-15.1% (active),21.7%,20.4%,18.6%,9.17% (active),8.65% (active)
Cc1ccc(OC(=O)c2ccccc2)cc1,108%,112%,111%,97.4%,105%,107%,108%

SMILES,growth (T-47D breast),growth (MDA-MB-435 melanoma),growth (SW-620 colon),growth (MCF7 breast),growth (HCT-116 colon),growth (HCC-2998 colon),growth (KM12 colon)
Nc1ncnc(Nc2ccccc2)n1,96.3%,107%,101%,101%,118%,,120%
O=C(OCC1CCCO1)c1ccc([N+](=O)[O-])cc1 (stereo not drawn),84.8%,109%,91.8%,95.6%,103%,,109%
Clc1ccc(/C=C/c2ccccn2)cc1,44.1%,105%,84.2%,25.9%,81.6%,,89.8%
NC(=S)c1c(N)n(C2OC(CO)C(O)C2O)c2ncnc(N)c12 (stereo not drawn),-48.2% (active),-46.6% (active),-18.3% (active),-11.6% (active),5.32% (active),3.23% (active),-6.52% (active)
O=Cc1ccc(Cl)c(Cl)c1,115%,110%,118%,98.4%,107%,97.2%,113%
Oc1ccc2ccccc2c1CN1CCOCC1,104%,112%,113%,106%,103%,,114%
O=C(NC1CCCCC1)c1ccc(Cl)cc1,85.1%,105%,103%,104%,106%,,102%
CCC(=O)Oc1ccc2ccccc2c1,74.9%,101%,85.7%,101%,102%,88.7%,99.6%
C=C1CC2(OC1=O)C(=O)N(C)c1ccc(I)cc12 (stereo not drawn),-82.6% (active),-64.8% (active),-76.3% (active),-66.8% (active),-92.6% (active),-89.3% (active),2.99% (active)
CCOC(=O)CO,97.7%,104%,110%,97.5%,102%,103%,109%
S=c1nc(-c2ccccn2)c(-c2ccccn2)n[nH]1,93.9%,110%,106%,96.9%,100%,,97.4%
CCOC(=O)C(C#N)=C1CCN(C)CC1,106%,109%,97.2%,,103%,,97.7%
OCCOc1ccc(-c2cc(-c3ccccn3)nc(-c3ccccn3)c2)cc1,17.4%,22.5%,2.05% (active),1.69% (active),6.4% (active),,8.52% (active)
CCOC(=O)c1cc(C)[nH]c(=O)c1C#N,107%,86%,107%,104%,99.9%,,103%
CC(=O)c1cccc(NS(=O)(=O)c2ccc(C)cc2)c1,67.7%,,43.3%,39.8%,60.2%,65.4%,34.2%
O=Cc1c(O)c2ccccc2[nH]c1=O,106%,118%,93.8%,95.7%,89.4%,,139%
CN(C)c1ccc2c(N(C)C)cc(N(C)C)nc2c1,56%,,51.6%,13.9%,48.1%,118%,78.3%
COc1cccc2c1Cc1ccccc1-2,101%,103%,,100%,101%,98.5%,104%
CCOc1ccc(C(=O)O)cc1,100%,104%,99.7%,94%,99%,104%,112%
O=c1cc(C(F)(F)F)[nH]c(=S)[nH]1,97.7%,106%,,94.9%,112%,117%,103%
